Screening results as filed in PubChem.
VCAM1 TNFa pot: potentiators of TNFa-induced VCAM1 expression, primary screen, imaging, HUVEC, TNFa stimulus, immunofluorescence; HUVEC TNFa-stimulated VCAM-1 immunofluorescence, high-content imaging; scaled per plate to unstimulated/TNFa-only wells; activation, % at 2 µM; actives 0.19% (n = 93,000); AID 808, 2007;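 active = activation above the screen mean plus 3 SD, with well images confirming the hit on visual review, cut at about 28% in these data, passing the limit was not always enough; inconclusive = activation above that limit but images do not confirm it; inactive = activation not above that limit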;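 note: signal is the number of cytoplasmic VCAM-1 stained grains per positive cell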
VCAM1 pot confirm: potentiators of TNFa-induced VCAM1 expression, confirmation, imaging, HUVEC, triplicate retest. AID 1034, 2008. 230 tested, under 10 active. shares compounds with VCAM1 TNFa pot. activation, % at 2 µM. HUVEC TNFa-stimulated VCAM-1 immunofluorescence imaging;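 active = activation above 30% in triplicate retests at 2 µM, then confirmed by visual review of the well images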;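 note: scaled per plate between unstimulated and TNFa-stimulated DMSO control wells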
* = called active by the depositor; ? = inconclusive. This is one part of a sample in which hits are shown more often than they occur.

SMILES | VCAM1 TNFa pot | others
COc1ccc(CNC(=O)c2ccc(CN3CCOCC3)cc2)cc1 | -8
Cc1ccc(-n2nnnc2-c2cnc(-c3cccnc3)nc2C(F)(F)F)cc1 | 52* | VCAM1 pot confirm=-10
COCCn1nnnc1CN(CCCN1CCOCC1)Cc1cc2c(C)ccc(C)c2[nH]c1=O | -4
Cc1ccc(/C=C2/SC(=S)N(CC(=O)Nc3ncc(Cc4ccc(C)cc4)s3)C2=O)cc1 | 0
Cc1cc(C)c2c(n1)sc1c(N3CCOCC3)ncnc12 | -61
COc1ccccc1C(=O)N/C(=C/c1ccc(Br)cc1)C(=O)NCC(=O)O | -8
N#Cc1c(NC(=O)CCC(=O)O)sc2c1CCCC2 | ? | VCAM1 pot confirm=-13
Clc1ccc2nc(C3CCN(Cc4nnnn4C4CCCCC4)CC3)[nH]c2c1 | 60* | VCAM1 pot confirm=-4
Cc1cccc(-c2nnc(SCCOc3ccc4c(C)cc(=O)oc4c3)o2)c1 | -1
Cn1c(CN2CCOCC2)nnc1SCC(=O)NC1CCCCC1 | ? | VCAM1 pot confirm=-17
N#CCCNC(=O)CCN1CCOCC1 | -2
NC(=O)c1nn(-c2ccccc2)c(=O)cc1O | -19
C1CSC2(N1)C1CC3CC2CC(C1)C31NCCS1 (stereo unspecified) | -9
CCN(CC)C(=O)CSc1nc(N)c(C#N)c(-c2cccs2)c1C#N | -13
COC(=O)c1ccc(C2C(C(C)=O)=C(O)C(=O)N2CCO)cc1 (stereo unspecified) | 2
CCCN1C2=C(C(=O)CCC2)C(c2ccc(F)cc2)C2=C1c1ccccc1C2=O (stereo unspecified) | 19
O=C(C1CCCN(S(=O)(=O)Cc2ccccc2)C1)N1CCCCC1 (stereo unspecified) | 10
COc1ccccc1N(CC(=O)Nc1cccnc1)S(=O)(=O)c1ccccc1 | 8
COC(=O)c1ccc(C)c(NS(=O)(=O)c2ccc(OC)cc2)c1 | 32* | VCAM1 pot confirm=-59
Cc1nc(CS(=O)(=O)c2ccccc2)cc(N2CCOCC2)n1 | -3
CN(C)CC(C)(C)CNS(=O)(=O)c1ccc(Cl)c(Cl)c1 | 5
COc1ccc(C(=O)/C(C)=N/O)cc1OC | -5
O=C1C/C(=C/NCc2ccccc2)C(=O)N1 | 26
Cc1cc(NCCN(C)C)n2nc(-c3cccs3)cc2n1 | 41* | VCAM1 pot confirm=-10
COc1ccc(S(=O)(=O)N(C)CC(=O)N2CCN(c3ccc(F)cc3)CC2)cc1OC | 4
SMILES | VCAM1 TNFa pot | others
COc1ccc2oc(=O)c(C(=O)n3ccc(C)n3)cc2c1 | 0
Cc1nc(Nc2ccccc2)[nH]c(=O)c1CCC(C)C | ? | VCAM1 pot confirm=3
COc1cc(-c2nnc(CSc3nnc4nc(C)cc(C)n34)o2)cc(OC)c1OC | -1
COC1(c2ccccc2)NC(=S)NN=C1c1ccccc1 (stereo unspecified) | -100
OCCN(Cc1ccccc1)Cc1ccc(C(F)(F)F)cc1 | -10
Cc1cc(C)n(C(=O)COc2ccc(Cl)cc2Cl)n1 | 43* | VCAM1 pot confirm=-12
Cc1ccc(S(=O)(=O)NCC(c2cccnc2)N(C)C)cc1 (stereo unspecified) | -5
CCOC(=O)CSc1nnc(CNC(=O)c2ccc(OC)cc2OC)n1-c1ccc(OC)cc1 | 10
CCN1C(=O)/C(=C/c2cn(C)nc2C)SC1=S | 53* | VCAM1 pot confirm=-5
O=C(CN1CCOCC1)Nc1ccc(OCc2ccccc2)cc1 | 0
CCC1=NC(c2ccccc2Cl)N(O)C1(C)C (stereo unspecified) | -59
N#CC1=C(N)Oc2n[nH]c(-c3ccccc3)c2C1c1cccnc1 (stereo unspecified) | 94* | VCAM1 pot confirm=-14
CCOC(=O)N1CCN(C(=O)c2cc(S(=O)(=O)N3CCCC3)cn2C)CC1 | 4
O=C(NCc1cccnc1)c1ccc(COc2cccc3ccccc23)o1 | 8
CCOC(=O)CNC(=O)CSc1nnc(Cn2cnc3ccccc32)n1C | 6
CCN(CC)C(=O)CSc1nc(-c2cccs2)cc(-c2cccs2)c1C#N | 50* | VCAM1 pot confirm=-20
COc1ccc(NC(=O)CCC(=O)Nc2nnc(C(F)(F)F)s2)c(OC)c1 | -16
C=CCNC(=O)CC(=O)N/N=C/c1ccccc1F | 0
CCCNc1nc(Nc2ccc(C)cc2)nc(N2CCCC2)n1 | -16
CCCCS(=O)CC(O)COCC (stereo unspecified) | -25
CCOC(=O)N1CCC(n2c(=S)[nH]c3cc(OC)c(OC)cc3c2=O)CC1 | 1
CCOC(=O)C1CCN(c2c(NCCCN(CC)c3ccccc3)c(=O)c2=O)CC1 | -24
CC(C)n1c(CN2CCN(C)CC2)nc2c1c(=O)n(C)c(=O)n2C | -1
CCN(CCNC(=O)C1CCCN(S(=O)(=O)CC)C1)c1ccccc1 (stereo unspecified) | -8
COc1ccc(C(CNC(=O)c2ccc3c(c2)C(=O)N(CCC(C)C)C3=O)N2CCOCC2)cc1 (stereo unspecified) | -10
SMILES | VCAM1 TNFa pot | others
COC(=O)COc1ccc(S(=O)(=O)Nc2ccc(NC(C)=O)cc2)cc1C | 26
COc1cc(NC(=O)NS(=O)(=O)c2ccc(C)cc2)cc(OC)c1 | 60* | VCAM1 pot confirm=-23
CCCC(=O)NCCCc1nc2ccccc2n1CCC | -4
CCOC(=O)c1ccc(NC(=O)Nc2ccc(S(N)(=O)=O)cc2)cc1 | 2
O=C(CN1C(=O)c2ccccc2C1=O)NCC1COc2ccccc2O1 (stereo unspecified) | -17
CCc1nnc(SCC(=O)N2CCCc3ccccc32)nc1CC | ? | VCAM1 pot confirm=-22
CCCSc1nnc(C(C)C)n1N | -4
CCn1c(SCc2nc(-c3cccs3)no2)nnc1-c1c[nH]c2ccccc12 | -8
CCCn1c(SCC(=O)NCc2ccco2)nnc1C(C)C | -84
CC(C(=O)NCC1CCCO1)N(C(=O)c1snc(C(N)=O)c1N)c1ccccc1 (stereo unspecified) | 40* | VCAM1 pot confirm=-14
CCN1C(=O)/C(=C/C=C2/SCCN2C)SC1=S | 4
O=C(NCCCCCCNC(=O)C1CCCC1)C1CCCC1 | 19
CCOC(=O)COc1ccc(S(=O)(=O)NCCC2=CCCCC2)cc1 | 48* | VCAM1 pot confirm=-6
CN(CP(=O)(O)CN(C)S(C)(=O)=O)S(C)(=O)=O | 32* | VCAM1 pot confirm=-12
COC(=O)C1=C(O)C(C(=O)OC)C(c2ccc(C)cc2)C(C#N)(C#N)C1c1ccc(C)cc1 (stereo unspecified) | -8
CCOC(=O)c1cnc2nc(COc3ccccc3)[nH]n2c1=O | -6
O=C(COc1ccc(Br)cc1)Nc1ccc(-c2nnc(-c3ccco3)o2)cc1 | -2
O=C(Cc1ccsc1-c1ccccc1)NO | 7
COc1ccc(/C=N/N=C2/NC(=O)C(c3ccccc3)(c3ccccc3)S2)cc1 | -6
COc1cc(NS(=O)(=O)c2ccc(NC(=O)COc3ccc(C)cc3)cc2)nc(OC)n1 | -7
O=C(NCC1COc2ccccc2O1)C1CCN(S(=O)(=O)c2cccc3nsnc23)CC1 (stereo unspecified) | 2
O=C(O)c1cc2ccc3ccccc3c2oc1=O | -26
CN(c1ccccc1C(=O)NCc1ccccn1)S(C)(=O)=O | 6
O=C(CN1C(=O)NC2(CCCC2)C1=O)Nc1ccccc1F | 1
Cc1cccc(-c2nc(CSCC(=O)N3CCN(c4ccccn4)CC3)c(C)o2)c1 | 4
O=C(COc1ccccc1)n1nc(-c2ccc(Cl)cc2)nc1NCc1ccco1 | 31
CCc1ccc(N/C(SCc2ccccc2C)=C(/C#N)C(=O)NCc2ccco2)cc1 | -4
C=CCOn1c(=O)c(=O)n(OCc2ccccc2)c2ccccc21 | 96* | VCAM1 pot confirm=-15
CCC(C)(CC(=O)N(C)CCC#N)c1ccccc1 (stereo unspecified) | -11
